# Reference: PubChem BioAssay (NCATS)
# Records with an inconclusive call do not appear. Activity calls are given as the source filed them. Unless noted, calls come from the whole dose curve; as a rule, active = well fitted curve in the direction sought with a large enough effect; inconclusive = small, poorly fitted or top-dose-only effect, or another doubt; inactive = no such curve, though single readings can be large; an effect the other way counts as inactive or inconclusive.
# What was measured:
# [1] = qHTS Assay for Lipid Storage Modulators (AID 1519; calls by dose curve; for activity change, negative = inhibition: % is set by controls: 0 for no effect and ±100 for the full control effect); settings: Drosophila S3 cells, BODIPY lipid droplet/cell ratio, laser cytometry, cells loaded with oleic acid
# Summary of the method: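 Cells seeded at 5,000 per well were treated with compounds over a concentration series and loaded with oleic acid (400 uM, as added). Lipid droplet fluorescence (488 nm excitation, 500-530 nm channel) was read by laser-scanning cytometry and normalized to 20 uM Triacsin C.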
# [2] = target: Alpha-galactosidase A (Homo sapiens) (UniProt P06280); test: Counterscreen for Glucocerebrosidase Inhibitors: qHTS Assay for Human alpha-Galactosidase at pH 4.5 (AID 992); settings: purified enzyme, fluorogenic substrate; series mostly up to 76.9 µM; note: 0% is about no effect
# Summary of the method: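 Read-out is 4-methylumbelliferone fluorescence (365 nm excitation, 440 nm emission) after a pH 10 NaOH/glycine stop. Reactions held 2 nM enzyme and 80 uM substrate at pH 4.5 for 20 min at room temperature.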
# [3] = target: alpha-glucosidase (Oryza sativa, rice) (UniProt Q653V4); test: Counterscreen for Glucocerebrosidase Inhibitors: qHTS Assay for Rice alpha-Glucosidase at pH 5.0 (AID 997); settings: rice alpha-glucosidase enzyme activity; series mostly up to 76.9 µM;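 note: 0% = full activity with enzyme and -100% = basal without enzyme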
# Summary of the method: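 Rice alpha-glucosidase (4 nM final) with 400 uM 4-methylumbelliferyl-alpha-D-glucopyranoside in citrate buffer pH 5.0, 20 min at room temperature, stopped at pH 10; fluorescence 365/440 nm, compounds 0.7 nM–77 uM, AC50 from Hill fits.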
# [4] = Validation of Assay for Modulators of Lamin A Splicing (AID 1459; active = well fitted curve in the direction sought with a large enough effect in the signal ratio; the % refers to the signal ratio;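 note: cells exposed to compound for two days before reading; 0% is about no effect; ratio rise marks activators and ratio drop marks inhibitors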); settings: Lamin A splicing dual RFP/GFP fluorescence reporter; series mostly up to 9.22 µM
# Summary of the method: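 S3 HeLa stably expressing lamin A-EGFP splicing minigene and DsRed2, 600 cells/well in Opti-MEM with 2% FBS, treated 48 h at 37C; laser-scanning cytometry gives GFP/RFP total intensity ratio; ancitabine positive control, 0.5% DMSO vehicle.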
# [5] = target: DNA repair nuclease/redox regulator APEX1 (Homo sapiens) (UniProt P27695); test: qHTS Validation Assay for Inhibitors of the Human Apurinic/apyrimidinic Endonuclease 1 (APE1) (AID 1705;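 note: TAMRA fluorescence gain over two minutes as APE1 cuts a quenched THF abasic duplex; % is set by controls: 0 for no effect and ±100 for the full control effect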); settings: purified APE1 endonuclease activity, fluorescence, titration; series mostly up to 57.1 µM
# Summary of the method: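 Fluorogenic double-stranded THF abasic-site substrate (5'-TAMRA/3'-BHQ-2), 50 nM final. Enzyme preincubated with compound 15 min at room temperature, then substrate added. Kinetic fluorescence (ex 525/em 598 nm) read three times at 60 s intervals; activity taken as third-minus-first read difference.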
# [6] = Counterscreen for APE1 Inhibitors: Fluorescent Dye Displacement Validation Assay (AID 1707); settings: fluorescent dye displacement from DNA; series mostly up to 57.1 µM;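 note: plate controls were ThO with dsDNA and no compound for no effect and ThO without dsDNA for full effect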
# Summary of the method: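 ThO 250 nM + dsDNA 50 nM (THF abasic site, 5'-TAMRA), Tris-HCl pH7.5/50mM NaCl/2 mM MgCl2/0.01% Tween-20; compounds pin-transferred; ex 480/em 540 nm endpoint. Neutral = no compound; no-DNA ThO wells = negative control.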
# [7] = target: Endonuclease 4 (Escherichia coli (strain K12)) (UniProt P0A6C1); test: Counterscreen for APE1 Inhibitors: qHTS Validation Assay for Inhibitors of Endonuclease IV (AID 1708); note: % is set by controls: 0 for no effect and ±100 for the full control effect; settings: E. coli endonuclease IV, DNA cleavage fluorescence; series mostly up to 57.1 µM
# Summary of the method: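 Concentration-response counterscreen run identically to the APE1 assay: 15 min room-temperature preincubation of 2 nM enzyme with compound, reaction started with 50 nM quenched abasic DNA, progress taken from kinetic fluorescence.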
# [8] = qHTS for differential inhibitors of proliferation of Plasmodium falciparum line 7G8 (AID 1815); settings: Plasmodium falciparum 7G8 proliferation inhibition; series mostly up to 28.7 µM;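 note: potency is the fitted concentration of half-maximal effect; parasite growth measured after three days of incubation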
# [9] = Cell Viability - LYMP2-007 (AID 979); settings: LYMP2-007 lymphoblastoid cell viability; series mostly up to 92.2 µM;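 note: cells exposed to compound for 24 h before reading; nearly all actives have a fitted effect of over 60% in size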; note: potency is the fitted concentration of half-maximal effect
# Summary of the method: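 Human lymphoblastoid LYMP2-007 cells (2500/well) preincubated 5 h at 37 C, then treated 24 h at 37 C in complete medium. Viability by CellTiter-Glo ATP luminescence after 30 min at room temperature; AC50 from Hill fits.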
# [10] = Cell Viability - LYMP2-008 (AID 980); settings: LYMP2-008 lymphoblastoid cell viability, qHTS; series mostly up to 92.2 µM; note: nearly all actives have a fitted effect of over 60% in size; note: potency is the fitted concentration of half-maximal effect
# Summary of the method: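 LYMP2-008 lymphoblastoid cells (2500/well) plated 5 h, then treated 24 h at 37 C in complete medium. Viability read as intracellular ATP by CellTiter-Glo luminescence after 30 min at room temperature; AC50 from Hill fits.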
# [11] = Cell Viability - LYMP2-010 (AID 981); settings: LYMP2-010 lymphoblastoid cell viability, qHTS; series mostly up to 92.2 µM; note: nearly all actives have a fitted effect of over 55% in size; note: potency is the fitted concentration of half-maximal effect
# Summary of the method: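 Human lymphoblastoid LYMP2-010 cells (2500/well) treated 24 h at 37 C in complete medium; viability read as intracellular ATP by CellTiter-Glo luminescence. AC50 from Hill fits of concentration-response data; tetraoctylammonium bromide positive control.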
# [12] = Cell Viability - LYMP2-012 (AID 982); settings: LYMP2-012 lymphoblastoid cell viability qHTS; series mostly up to 92.2 µM;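 note: cellular ATP by luciferase luminescence where a drop means cytotoxicity; cells exposed to compound for one day before reading; nearly all actives have a fitted effect of over 55% in size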; note: potency is the fitted concentration of half-maximal effect
# [13] = Cell Viability - LYMP2-014 (AID 983); settings: LYMP2-014 lymphoblastoid cells, viability qHTS; series mostly up to 92.2 µM; note: nearly all actives have a fitted effect of over 50% in size; note: potency is the fitted concentration of half-maximal effect
# Summary of the method: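 LYMP2-014 human lymphoblastoid cells, 2500/well, treated 24 h at 37 C in complete medium; viability by CellTiter-Glo ATP luminescence after 30 min at room temperature. AC50 from Hill fits of qHTS concentration-response; tetraoctylammonium bromide positive control.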
# [14] = Cell Viability - LYMP2-016 (AID 984); settings: LYMP2-016 lymphoblastoid cell viability, qHTS; series mostly up to 92.2 µM; note: nearly all actives have a fitted effect of over 55% in size; note: potency is the fitted concentration of half-maximal effect
# Summary of the method: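 Human lymphoblastoid LYMP2-016 cells, 2500 per well, treated with compounds for 24 h at 37 C. Viability read as intracellular ATP by CellTiter-Glo luminescence after 30 min at room temperature; AC50 from Hill fits of concentration-response.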
# [15] = Cell Viability - LYMP2-020 (AID 986); settings: series mostly up to 92.2 µM; note: nearly all actives have a fitted effect of over 55% in size; note: potency is the fitted concentration of half-maximal effect
# Summary of the method: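 Human lymphoblastoid LYMP2-020 cells (2500/well) preincubated 5 h at 37 C, then treated 24 h at 37 C. Viability measured as intracellular ATP by CellTiter-Glo luminescence after 30 min at room temperature; AC50 from Hill fits.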
# [16] = Cell Viability - LYMP2-022 (AID 987); settings: LYMP2-022 lymphoblastoid cell viability; series mostly up to 92.2 µM; note: nearly all actives have a fitted effect of over 55% in size; note: potency is the fitted concentration of half-maximal effect
# Summary of the method: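 LYMP2-022 lymphoblastoid cells (2500/well, complete medium) were treated with compounds for 24 hours at 37 C; intracellular ATP was then read by CellTiter-Glo luminescence after 30 min at room temperature. AC50 values were derived from Hill-equation fits.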
# [17] = Cell Viability - LYMP2-024 (AID 988); settings: LYMP2-024 lymphoblastoid cell viability; series mostly up to 92.2 µM; note: nearly all actives have a fitted effect of over 60% in size; note: potency is the fitted concentration of half-maximal effect
# Summary of the method: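 Human lymphoblastoid LYMP2-024 cells (2500/well) rested 5 hr, then treated with compound for 24 hr at 37 C in complete medium. Viability was measured as intracellular ATP by CellTiter-Glo luminescence. AC50 values came from Hill-equation fits.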
# [18] = Cell Viability - LYMP2-026 (AID 989); settings: LYMP2-026 lymphoblastoid cell viability, qHTS; series mostly up to 92.2 µM; note: nearly all actives have a fitted effect of over 50% in size; note: potency is the fitted concentration of half-maximal effect
# Summary of the method: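 Human lymphoblastoid LYMP2-026 cells, 2500/well, exposed to compound 24 h at 37 C in complete medium. Viability as intracellular ATP by CellTiter-Glo luminescence; AC50 from Hill fits of qHTS concentration-response.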
# [19] = Cell Viability - LYMP1-002 - Assay at 24 hr (AID 993); settings: LYMP1-002 lymphoblastoid cells viability; series mostly up to 92.2 µM; note: potency is the fitted concentration of half-maximal effect
# Summary of the method: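 Human lymphoblastoid LYMP1-002 cells (2500/well) treated 24 h at 37 °C; viability as intracellular ATP by CellTiter-Glo luminescence. Tetraoctylammonium bromide as positive control; AC50 from Hill-equation fits of qHTS concentration-response.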
# [20] = Cell Viability - LYMP1-002 - Assay at 40 hr (AID 994); settings: LYMP1-002 lymphoblastoid cell viability; series mostly up to 92.2 µM; note: nearly all actives have a fitted effect of over 60% in size; note: potency is the fitted concentration of half-maximal effect
# Summary of the method: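 LYMP1-002 human lymphoblastoid cells (2500/well, complete medium) were treated with compounds for 40 hr at 37 C. Intracellular ATP was measured by CellTiter-Glo luminescence, and AC50 values came from Hill-equation fits of concentration-response data; tetraoctylammonium bromide was the positive control.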
# [21] = measured here: cell count channel max response
# [22] = measured here: lipid channel max response
# Chain of Alpha-galactosidase A (Homo sapiens) (P06280 whole entry, looked up): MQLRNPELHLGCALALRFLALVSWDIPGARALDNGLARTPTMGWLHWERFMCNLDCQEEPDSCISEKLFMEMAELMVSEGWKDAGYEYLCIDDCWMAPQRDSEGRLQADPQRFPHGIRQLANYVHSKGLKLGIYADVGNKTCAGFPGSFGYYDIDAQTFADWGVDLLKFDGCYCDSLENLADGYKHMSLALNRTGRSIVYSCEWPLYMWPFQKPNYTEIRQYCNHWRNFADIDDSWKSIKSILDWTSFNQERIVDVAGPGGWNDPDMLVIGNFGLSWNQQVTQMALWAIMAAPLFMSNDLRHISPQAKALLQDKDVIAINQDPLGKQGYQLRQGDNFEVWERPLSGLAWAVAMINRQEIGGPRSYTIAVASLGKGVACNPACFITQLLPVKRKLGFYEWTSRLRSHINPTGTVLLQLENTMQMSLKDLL
# Chain of DNA repair nuclease/redox regulator APEX1 (Homo sapiens) (P27695 whole entry, looked up): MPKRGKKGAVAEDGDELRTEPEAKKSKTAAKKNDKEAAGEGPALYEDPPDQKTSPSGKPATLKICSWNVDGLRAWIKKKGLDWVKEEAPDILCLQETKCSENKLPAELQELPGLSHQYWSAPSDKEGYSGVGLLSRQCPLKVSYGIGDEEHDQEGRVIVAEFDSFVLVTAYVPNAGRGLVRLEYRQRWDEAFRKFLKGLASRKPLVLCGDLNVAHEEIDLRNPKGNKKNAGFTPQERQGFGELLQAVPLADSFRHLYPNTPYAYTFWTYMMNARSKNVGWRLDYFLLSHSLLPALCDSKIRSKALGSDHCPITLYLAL
smiles,measurement,setting,value
COC(=O)c1c(Cl)c(Cl)c(C(=O)OC)c(Cl)c1Cl,"activity change, negative = inhibition",[1]; at 57.5 µM (top of the series),5.84% (inactive)
same,max response,[1]; [21],15.4%
same,max response,[1]; [22],24.6%
Brc1ccc([C@H]2CN3CCSC3=N2)cc1,outcome,[2],inactive
same,outcome,[3],inactive
same,outcome,[4],inactive
same,"activity change, negative = inhibition",[1]; at 57.5 µM (top of the series),0.192% (inactive)
same,max response,[1]; [21],-9.46%
same,max response,[1]; [22],-7.25%
same,outcome,[5],inactive
same,outcome,[6],inactive
same,outcome,[7],inactive
same,Potency,[8],11.2 µM (active)
NCC(=O)O,"activity change, negative = inhibition",[1]; at 57.5 µM (top of the series),-2.71% (inactive)
same,max response,[1]; [21],5.73%
same,max response,[1]; [22],4.04%
COc1cccc2c1[C@@H]1CN(CCCCn3c(=O)[nH]c4c(sc5ncc(-c6ccccc6)nc54)c3=O)C[C@@H]1CO2,outcome,[4],inactive
same,"activity change, negative = inhibition",[1]; at 57.5 µM (top of the series),0.568% (inactive)
same,max response,[1]; [21],7.98%
same,max response,[1]; [22],9.55%
same,outcome,[5],inactive
same,outcome,[6],inactive
same,Potency,[8],11.2 µM (active)
Nc1ncnc2nc[nH]c12,"activity change, negative = inhibition",[1]; at 57.5 µM (top of the series),6.5% (inactive)
same,max response,[1]; [21],12.7%
same,max response,[1]; [22],22.5%
Cc1ncc(CO)c(CO)c1O,"activity change, negative = inhibition",[1]; at 25.7 µM (top of the series),-0.151% (inactive)
same,max response,[1]; [21],0.978%
same,max response,[1]; [22],-0.91%
COc1ccccc1N1CCN(CCN2C(=O)CC3(CCCC3)CC2=O)CC1,outcome,[2],inactive
same,outcome,[3],inactive
same,outcome,[4],inactive
same,outcome,[5],inactive
same,outcome,[6],inactive
same,outcome,[7],inactive
CN(C(=O)C(Cl)Cl)c1ccc(OC(=O)c2ccco2)cc1,"activity change, negative = inhibition",[1]; at 25.7 µM (top of the series),-19.5% (inactive)
same,max response,[1]; [21],-11.9%
same,max response,[1]; [22],-28.6%
Cc1ccc(O)cc1,Potency,[9],inactive
same,Potency,[10],inactive
same,Potency,[11],inactive
same,Potency,[12],inactive
same,Potency,[13],inactive
same,Potency,[14],inactive
same,Potency,[15],inactive
same,Potency,[16],inactive
same,Potency,[17],inactive
same,Potency,[18],inactive
same,Potency,[19],inactive
same,Potency,[20],inactive
same,"activity change, negative = inhibition",[1]; at 57.5 µM (top of the series),6.36% (inactive)
same,max response,[1]; [21],10.2%
same,max response,[1]; [22],20.7%
OC(CCCN1CCCCC1)(c1ccccc1)c1ccccc1,"activity change, negative = inhibition",[1]; at 25.7 µM (top of the series),-0.646% (inactive)
same,max response,[1]; [21],10.3%
same,max response,[1]; [22],9.61%
O=C(O)/C=C(\CC(=O)O)C(=O)O,"activity change, negative = inhibition",[1]; at 57.5 µM (top of the series),3.99% (inactive)
same,max response,[1]; [21],-7.3%
same,max response,[1]; [22],1.94%
Nc1c2ccccc2nc2ccccc12,Potency,[9],15.8 µM (active)
same,Potency,[10],12.6 µM (active)
same,Potency,[11],12.6 µM (active)
same,Potency,[12],10 µM (active)
same,Potency,[13],10 µM (active)
same,Potency,[14],10 µM (active)
same,Potency,[15],10 µM (active)
same,Potency,[16],12.6 µM (active)
same,Potency,[17],12.6 µM (active)
same,Potency,[18],15.8 µM (active)
same,Potency,[19],20 µM (active)
same,Potency,[20],12.6 µM (active)
same,"activity change, negative = inhibition",[1]; at 57.5 µM (top of the series),-13.1% (inactive)
same,max response,[1]; [21],-6.77%
same,max response,[1]; [22],-18.9%
C1N2CN3CN1CN(C2)C3,"activity change, negative = inhibition",[1]; at 57.5 µM (top of the series),4.78% (inactive)
same,max response,[1]; [21],-0.0775%
same,max response,[1]; [22],6.42%
CN(C)c1cc2c(Nc3ccc4c(cnn4Cc4ccccc4)c3)ncnc2cn1,outcome,[2],inactive
same,outcome,[3],inactive
same,outcome,[4],inactive
same,outcome,[6],inactive
same,Potency,[8],5.01 µM (active)
CCOC(=O)NNc1nncc2ccccc12,"activity change, negative = inhibition",[1]; at 25.7 µM (top of the series),0.543% (inactive)
same,max response,[1]; [21],-3.66%
same,max response,[1]; [22],-3.48%
Cc1ccc2c(Cl)cc(Cl)c(O)c2n1,"activity change, negative = inhibition",[1]; at 57.5 µM (top of the series),4.67% (inactive)
same,max response,[1]; [21],-3.23%
same,max response,[1]; [22],2.66%
